# Laboratory results from article PMC7862700, “An all-to-all approach to the identification of sequence-specific readers for epigenetic DNA modifications on cytosine”.
# Legend:
# Test in all cases: DAPPL (digital affinity profiling via proximity ligation, sequencing); 10 mM Tris-HCl pH 7.5, 50 mM NaCl, 1 mM DTT, 4% glycerol, room temperature, 30 min; GST-TFs on glutathione beads, 16-mer random dsDNA library, 0.1% formaldehyde crosslink after washing; high values mean tight binding
# Settings in all cases: protein: recombinant; tags: N-terminal GST; dsDNA, one strand shown
# FEV = target: T1, FEV (Homo sapiens, UniProt Q99581 1-238)
# T1 sequence: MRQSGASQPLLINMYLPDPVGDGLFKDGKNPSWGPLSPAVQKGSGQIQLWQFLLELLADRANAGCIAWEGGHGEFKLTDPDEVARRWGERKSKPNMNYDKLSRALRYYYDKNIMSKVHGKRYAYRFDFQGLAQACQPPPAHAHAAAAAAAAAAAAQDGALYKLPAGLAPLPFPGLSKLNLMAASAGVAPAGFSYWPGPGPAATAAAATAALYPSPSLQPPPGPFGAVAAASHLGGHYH
# How it was run: (§1)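 Beads coated with glutathione captured GST-fused human transcription factors that had been expressed in yeast, and the factors were then given DNA barcodes and pooled with a tag-only sample. The pools were incubated with 200 nmole of a random double-stranded 16-mer DNA library in Tris/NaCl/DTT/glycerol buffer for 30 min at room temperature, washed, crosslinked with 0.1% formaldehyde and proximity-ligated with BsaI/T4 ligase at 37 °C for 1 h. PCR amplification and Illumina NextSeq500 sequencing came last. Binding signal is each hexamer's read frequency for a factor divided by its frequency for the tag-only sample.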
# ETV5 = ETV5 (Homo sapiens, UniProt P41161 1-510)
# How it was run: as §1
# SPIC = target: T2, SPIC (Homo sapiens, UniProt Q8N5J4 1-248)
# T2 sequence: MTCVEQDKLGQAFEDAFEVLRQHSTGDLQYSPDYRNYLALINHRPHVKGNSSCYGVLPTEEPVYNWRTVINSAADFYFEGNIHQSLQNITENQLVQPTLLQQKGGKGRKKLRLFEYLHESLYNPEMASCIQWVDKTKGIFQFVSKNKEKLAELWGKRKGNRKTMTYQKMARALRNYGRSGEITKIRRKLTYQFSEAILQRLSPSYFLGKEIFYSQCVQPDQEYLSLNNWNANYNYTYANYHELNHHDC
# How it was run: as §1
# ELF4 = ELF4 (Homo sapiens, UniProt Q99607 1-663)
# How it was run: as §1
# ELK4 = target: T3, ELK4 (Homo sapiens, UniProt P28324-2 1-405)
# T3 sequence: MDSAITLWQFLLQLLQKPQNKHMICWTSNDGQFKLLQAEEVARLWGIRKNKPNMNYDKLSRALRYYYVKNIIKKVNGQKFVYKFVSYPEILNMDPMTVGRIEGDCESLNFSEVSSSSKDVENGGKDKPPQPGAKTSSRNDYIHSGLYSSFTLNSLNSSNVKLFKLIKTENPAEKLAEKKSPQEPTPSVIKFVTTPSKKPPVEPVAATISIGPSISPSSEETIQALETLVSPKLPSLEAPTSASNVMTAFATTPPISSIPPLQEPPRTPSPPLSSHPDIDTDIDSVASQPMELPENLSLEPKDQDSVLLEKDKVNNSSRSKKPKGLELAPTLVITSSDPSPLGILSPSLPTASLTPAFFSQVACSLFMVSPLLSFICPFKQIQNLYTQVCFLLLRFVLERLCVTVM
# How it was run: as §1
# ETV2 = target: T4, ETV2 (Homo sapiens, UniProt O00321 1-342)
# T4 sequence: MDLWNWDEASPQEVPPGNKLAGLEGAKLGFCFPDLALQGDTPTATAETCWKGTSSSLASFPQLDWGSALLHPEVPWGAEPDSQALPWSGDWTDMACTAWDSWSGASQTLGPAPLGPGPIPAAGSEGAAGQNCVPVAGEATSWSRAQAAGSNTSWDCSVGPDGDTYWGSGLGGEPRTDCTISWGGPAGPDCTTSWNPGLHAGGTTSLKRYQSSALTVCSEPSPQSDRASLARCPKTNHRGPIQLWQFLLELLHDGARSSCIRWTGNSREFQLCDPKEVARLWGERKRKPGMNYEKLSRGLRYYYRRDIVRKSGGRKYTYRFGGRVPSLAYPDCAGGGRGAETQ
# How it was run: as §1
# ELF3 = target: T5, ELF3 (Homo sapiens, UniProt P78545 1-371)
# T5 sequence: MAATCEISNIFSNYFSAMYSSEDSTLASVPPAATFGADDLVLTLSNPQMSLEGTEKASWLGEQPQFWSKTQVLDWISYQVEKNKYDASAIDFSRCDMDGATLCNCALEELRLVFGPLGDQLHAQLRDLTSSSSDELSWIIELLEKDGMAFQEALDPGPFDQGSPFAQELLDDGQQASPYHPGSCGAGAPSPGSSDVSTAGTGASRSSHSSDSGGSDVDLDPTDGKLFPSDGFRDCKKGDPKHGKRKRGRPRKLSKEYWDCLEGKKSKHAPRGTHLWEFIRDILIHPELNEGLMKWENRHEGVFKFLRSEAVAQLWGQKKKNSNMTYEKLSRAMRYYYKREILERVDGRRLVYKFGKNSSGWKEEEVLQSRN
# How it was run: as §1
# ETV1 = ETV1 (Homo sapiens, UniProt P50549 1-477)
# How it was run: as §1
# ERF = target: T6, ERF (Homo sapiens, UniProt P50548 1-548)
# T6 sequence: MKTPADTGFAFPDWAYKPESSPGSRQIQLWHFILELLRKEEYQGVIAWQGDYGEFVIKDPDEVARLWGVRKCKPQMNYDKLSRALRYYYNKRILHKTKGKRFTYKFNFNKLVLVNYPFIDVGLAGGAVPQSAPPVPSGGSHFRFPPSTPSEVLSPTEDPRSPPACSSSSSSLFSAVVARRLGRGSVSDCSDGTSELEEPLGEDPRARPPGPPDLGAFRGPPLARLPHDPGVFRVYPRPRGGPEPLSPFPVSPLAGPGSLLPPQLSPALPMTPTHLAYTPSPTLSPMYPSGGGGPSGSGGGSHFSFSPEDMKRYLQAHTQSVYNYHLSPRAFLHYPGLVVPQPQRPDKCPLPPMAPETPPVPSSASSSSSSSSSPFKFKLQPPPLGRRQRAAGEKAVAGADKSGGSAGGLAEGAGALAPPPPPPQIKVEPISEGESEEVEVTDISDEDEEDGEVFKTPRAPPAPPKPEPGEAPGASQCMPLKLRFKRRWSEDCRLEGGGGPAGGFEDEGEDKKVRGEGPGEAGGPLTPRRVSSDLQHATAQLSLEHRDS
# How it was run: as §1
# ETV3L = target: T7, ETV3L (Homo sapiens, UniProt Q6ZN32 1-361)
# T7 sequence: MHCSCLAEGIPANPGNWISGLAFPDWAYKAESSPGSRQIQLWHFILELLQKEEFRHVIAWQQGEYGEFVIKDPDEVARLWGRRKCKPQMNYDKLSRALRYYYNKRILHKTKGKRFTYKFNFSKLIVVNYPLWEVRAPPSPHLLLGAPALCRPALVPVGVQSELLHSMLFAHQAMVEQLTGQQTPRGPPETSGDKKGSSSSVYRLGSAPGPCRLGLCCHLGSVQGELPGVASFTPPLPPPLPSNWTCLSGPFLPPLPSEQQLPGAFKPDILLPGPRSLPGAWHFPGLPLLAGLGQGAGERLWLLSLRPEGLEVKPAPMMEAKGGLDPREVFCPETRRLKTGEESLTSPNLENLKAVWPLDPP
# How it was run: as §1
# ETS2 = target: T8, ETS2 (Homo sapiens, UniProt P15036 1-469)
# T8 sequence: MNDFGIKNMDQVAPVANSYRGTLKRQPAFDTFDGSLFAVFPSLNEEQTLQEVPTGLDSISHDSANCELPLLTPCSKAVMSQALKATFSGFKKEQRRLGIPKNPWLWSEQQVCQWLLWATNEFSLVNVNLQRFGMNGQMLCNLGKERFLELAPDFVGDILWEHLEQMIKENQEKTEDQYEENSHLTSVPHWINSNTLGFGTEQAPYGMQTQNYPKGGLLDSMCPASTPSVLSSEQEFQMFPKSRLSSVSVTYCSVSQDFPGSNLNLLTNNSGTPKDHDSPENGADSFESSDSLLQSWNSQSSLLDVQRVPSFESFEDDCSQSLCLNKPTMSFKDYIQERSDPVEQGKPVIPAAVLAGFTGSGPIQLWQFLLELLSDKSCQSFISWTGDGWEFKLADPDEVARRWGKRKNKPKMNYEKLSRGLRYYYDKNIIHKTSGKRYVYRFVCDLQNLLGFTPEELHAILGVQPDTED
# How it was run: as §1
# SPDEF = target: T9, SPDEF (Homo sapiens, UniProt O95238 1-335)
# T9 sequence: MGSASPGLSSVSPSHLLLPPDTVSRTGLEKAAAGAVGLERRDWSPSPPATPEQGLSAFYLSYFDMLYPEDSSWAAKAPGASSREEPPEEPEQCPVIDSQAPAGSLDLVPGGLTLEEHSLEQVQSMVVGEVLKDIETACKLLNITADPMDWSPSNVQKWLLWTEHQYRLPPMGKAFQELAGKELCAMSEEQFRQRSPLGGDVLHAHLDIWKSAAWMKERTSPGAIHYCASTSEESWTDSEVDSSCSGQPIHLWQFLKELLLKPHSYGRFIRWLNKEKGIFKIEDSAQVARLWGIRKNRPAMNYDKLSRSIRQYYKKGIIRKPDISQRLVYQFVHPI
# How it was run: as §1
# ETV7 = target: T10, ETV7 (Homo sapiens, UniProt Q9Y603 1-341)
# T10 sequence: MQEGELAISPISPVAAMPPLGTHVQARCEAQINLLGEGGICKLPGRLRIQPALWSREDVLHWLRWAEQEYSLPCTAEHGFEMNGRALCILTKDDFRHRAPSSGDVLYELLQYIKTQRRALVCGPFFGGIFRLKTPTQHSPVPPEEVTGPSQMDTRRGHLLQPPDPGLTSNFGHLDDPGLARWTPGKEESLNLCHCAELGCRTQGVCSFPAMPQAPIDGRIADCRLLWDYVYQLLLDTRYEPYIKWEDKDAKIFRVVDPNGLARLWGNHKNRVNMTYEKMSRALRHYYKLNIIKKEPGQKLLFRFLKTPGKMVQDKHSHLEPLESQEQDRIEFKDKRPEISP
# How it was run: as §1
# ELF5 = target: T11, ELF5 (Homo sapiens, UniProt Q9UKW6-2 1-255)
# T11 sequence: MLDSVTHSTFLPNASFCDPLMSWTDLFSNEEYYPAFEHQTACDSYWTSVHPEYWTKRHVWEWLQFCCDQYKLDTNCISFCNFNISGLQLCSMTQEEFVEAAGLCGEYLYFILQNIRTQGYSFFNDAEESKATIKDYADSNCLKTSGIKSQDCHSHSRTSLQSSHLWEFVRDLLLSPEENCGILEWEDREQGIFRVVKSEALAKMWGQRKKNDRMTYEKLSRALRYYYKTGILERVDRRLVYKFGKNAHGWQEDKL
# How it was run: as §1
# ETV3 = target: T12, ETV3 (Homo sapiens, UniProt P41162-2 1-143)
# T12 sequence: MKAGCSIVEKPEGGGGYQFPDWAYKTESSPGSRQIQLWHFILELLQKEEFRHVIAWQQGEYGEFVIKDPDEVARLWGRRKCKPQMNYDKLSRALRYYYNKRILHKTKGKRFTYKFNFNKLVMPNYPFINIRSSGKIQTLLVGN
# How it was run: as §1
# ETV6 = ETV6 (Homo sapiens, UniProt P41212 1-452)
# How it was run: as §1
# Chain of ETV1 (P50549 whole entry): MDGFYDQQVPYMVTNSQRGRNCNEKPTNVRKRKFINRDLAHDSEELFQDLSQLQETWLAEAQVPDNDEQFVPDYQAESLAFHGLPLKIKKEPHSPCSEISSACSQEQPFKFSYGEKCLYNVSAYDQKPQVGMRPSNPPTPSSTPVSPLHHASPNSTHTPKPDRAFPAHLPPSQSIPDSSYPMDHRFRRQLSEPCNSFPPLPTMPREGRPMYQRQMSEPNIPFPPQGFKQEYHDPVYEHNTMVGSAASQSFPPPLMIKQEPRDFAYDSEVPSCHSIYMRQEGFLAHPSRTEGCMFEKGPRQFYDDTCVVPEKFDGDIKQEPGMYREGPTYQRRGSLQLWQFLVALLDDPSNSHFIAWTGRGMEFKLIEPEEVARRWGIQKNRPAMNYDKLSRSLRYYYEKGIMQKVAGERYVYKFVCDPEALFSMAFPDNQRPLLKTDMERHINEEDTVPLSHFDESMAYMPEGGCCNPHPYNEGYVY
# Chain of ETV5 (P41161 whole entry): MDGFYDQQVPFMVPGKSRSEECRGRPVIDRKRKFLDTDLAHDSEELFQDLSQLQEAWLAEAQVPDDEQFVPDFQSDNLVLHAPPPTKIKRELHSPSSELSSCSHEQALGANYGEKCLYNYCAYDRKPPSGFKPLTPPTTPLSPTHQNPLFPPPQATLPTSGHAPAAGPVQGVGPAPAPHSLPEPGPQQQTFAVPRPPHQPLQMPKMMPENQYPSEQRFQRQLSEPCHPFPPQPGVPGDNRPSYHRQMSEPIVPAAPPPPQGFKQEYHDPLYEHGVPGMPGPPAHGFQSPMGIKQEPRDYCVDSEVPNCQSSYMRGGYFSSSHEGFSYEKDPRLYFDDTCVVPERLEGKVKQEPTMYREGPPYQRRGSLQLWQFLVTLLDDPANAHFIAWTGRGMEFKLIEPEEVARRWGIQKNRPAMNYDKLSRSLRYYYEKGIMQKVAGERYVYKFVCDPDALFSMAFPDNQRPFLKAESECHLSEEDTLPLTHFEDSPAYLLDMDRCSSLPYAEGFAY
# Chain of ELF4 (Q99607 whole entry): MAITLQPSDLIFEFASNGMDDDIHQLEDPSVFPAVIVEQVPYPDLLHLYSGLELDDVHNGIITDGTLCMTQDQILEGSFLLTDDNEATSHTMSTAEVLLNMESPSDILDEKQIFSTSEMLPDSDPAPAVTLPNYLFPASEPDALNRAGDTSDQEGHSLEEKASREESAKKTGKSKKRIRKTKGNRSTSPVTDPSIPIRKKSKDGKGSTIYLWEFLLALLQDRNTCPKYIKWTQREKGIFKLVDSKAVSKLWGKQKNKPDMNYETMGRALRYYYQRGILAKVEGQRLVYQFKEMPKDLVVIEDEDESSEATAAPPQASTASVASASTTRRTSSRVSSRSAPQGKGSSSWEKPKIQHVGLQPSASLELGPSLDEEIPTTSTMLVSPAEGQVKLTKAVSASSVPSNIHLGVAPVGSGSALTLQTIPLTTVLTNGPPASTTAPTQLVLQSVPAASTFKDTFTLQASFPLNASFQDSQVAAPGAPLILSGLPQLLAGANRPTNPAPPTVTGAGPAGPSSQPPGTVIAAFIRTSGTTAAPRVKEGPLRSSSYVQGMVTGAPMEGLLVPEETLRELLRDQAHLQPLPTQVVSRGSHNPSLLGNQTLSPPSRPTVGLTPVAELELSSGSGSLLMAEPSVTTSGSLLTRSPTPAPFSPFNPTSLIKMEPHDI
# Chain of ETV6 (P41212 whole entry): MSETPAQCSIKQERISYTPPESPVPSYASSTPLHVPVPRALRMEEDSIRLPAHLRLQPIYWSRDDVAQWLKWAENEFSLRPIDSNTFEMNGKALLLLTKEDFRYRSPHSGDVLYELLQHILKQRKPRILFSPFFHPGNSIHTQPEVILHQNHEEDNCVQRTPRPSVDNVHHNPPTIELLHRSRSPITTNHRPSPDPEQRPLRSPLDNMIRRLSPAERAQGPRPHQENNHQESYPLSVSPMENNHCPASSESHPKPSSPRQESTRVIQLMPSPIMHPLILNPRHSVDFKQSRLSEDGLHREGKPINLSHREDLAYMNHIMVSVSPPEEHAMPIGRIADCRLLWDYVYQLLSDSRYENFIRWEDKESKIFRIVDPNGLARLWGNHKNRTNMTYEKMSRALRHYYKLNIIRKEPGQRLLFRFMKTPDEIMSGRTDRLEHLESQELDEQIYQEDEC
sequence,measurement,setting,value
AGTACA,binding signal,FEV,"1.13 fold enrichment (6-mer frequency, TF over GST control)"
same,binding signal,ETV5,"1.13 fold enrichment (6-mer frequency, TF over GST control)"
same,binding signal,SPIC,"1.07 fold enrichment (6-mer frequency, TF over GST control)"
same,binding signal,ELF4,"1.19 fold enrichment (6-mer frequency, TF over GST control)"
same,binding signal,ELK4,"1.07 fold enrichment (6-mer frequency, TF over GST control)"
same,binding signal,ETV2,"1.01 fold enrichment (6-mer frequency, TF over GST control)"
same,binding signal,ELF3,"1.13 fold enrichment (6-mer frequency, TF over GST control)"
same,binding signal,ETV1,"1.11 fold enrichment (6-mer frequency, TF over GST control)"
same,binding signal,ERF,"1.06 fold enrichment (6-mer frequency, TF over GST control)"
same,binding signal,ETV3L,"1.09 fold enrichment (6-mer frequency, TF over GST control)"
same,binding signal,ETS2,"1.16 fold enrichment (6-mer frequency, TF over GST control)"
same,binding signal,SPDEF,"1.31 fold enrichment (6-mer frequency, TF over GST control)"
same,binding signal,ETV7,"1.21 fold enrichment (6-mer frequency, TF over GST control)"
same,binding signal,ELF5,"1.17 fold enrichment (6-mer frequency, TF over GST control)"
same,binding signal,ETV3,"1.2 fold enrichment (6-mer frequency, TF over GST control)"
same,binding signal,ETV6,"1.24 fold enrichment (6-mer frequency, TF over GST control)"
